A selection: hits, their analogues and other compounds. The true share with any hit is near 2.5%.
V-ATPase pHluor = regulators of yeast V-ATPase proton pumping, primary screen, pHLuorin cytosolic pH fluorescence | S. cerevisiae | response, % at 10 µM | hit rate 0.37% among 350,000; in the data active means response mostly above about 7.3%, no sharp cut-off; inactive means mostly below about 5.4%; further: actives read high
Efflux pump mplx = inhibitors of Candida efflux pumps in yeast, primary screen, S. cerevisiae, Nile Red, multiplex. S. cerevisiae Candida pump triplex. inhibition, % at 10 µM. hit rate 0.44% among 330,000;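 active means plate passing quality check with inhibition over a set limit, or well fluorescence over plate mean plus 4 SD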;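 further: Nile Red retained in pooled yeast measured as flow cytometry median fluorescence; 0% = buffer negative control and 100% = Enniatin B positive control; higher means more Nile Red kept so more efflux inhibition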
ATG4B inhibitor = ATG4B protease inhibitors, primary screen, biochemical, fluorescence, uHTS | Cysteine protease ATG4B (Homo sapiens), Q9Y4P1 | ATG4B cleavage of LC3-PLA2, NBD-HPC fluorescence, 1 h | inhibition, % at 8.33 µM | hit rate 0.51% among 340,000 | AID 504462, 2011; in the data active means inhibition above about 40%
Target sequence (Q9Y4P1 whole entry, looked up): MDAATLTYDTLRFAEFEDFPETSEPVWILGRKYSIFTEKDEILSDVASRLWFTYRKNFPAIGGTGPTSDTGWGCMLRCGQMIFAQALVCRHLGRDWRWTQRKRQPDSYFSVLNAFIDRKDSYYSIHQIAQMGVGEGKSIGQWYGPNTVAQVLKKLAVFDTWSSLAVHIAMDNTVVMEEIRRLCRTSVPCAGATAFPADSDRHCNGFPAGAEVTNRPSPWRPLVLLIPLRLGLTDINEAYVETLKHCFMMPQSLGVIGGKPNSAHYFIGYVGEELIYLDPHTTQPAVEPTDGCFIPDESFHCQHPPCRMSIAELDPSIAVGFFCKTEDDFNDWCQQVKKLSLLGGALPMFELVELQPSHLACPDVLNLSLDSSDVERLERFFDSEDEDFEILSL
Mot1-301 SUMO = yeast Mot1-301 growth rescue at high temperature, primary screen, SUMOylation pathway inhibitor project, S. cerevisiae, ATP luminescence, 38.5C | S. cerevisiae Mot1-301 growth rescue; percent above DMSO median, 100 means doubled | growth rescue, % at 18.8 µM | hit rate 1% among 320,000;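 active means every valid replicate shows activation above 250% relative to neutral control wells; inactive means the rest, any valid replicate at or below 250%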;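 further: OY570 slx delta 5 strain wells were the positive control but not used for scaling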
AI-2 QS modul = Vibrio harveyi AI-2 quorum sensing modulators, primary screen, JMH597 strain, luminescence/OD600 ratio. Vibrio harveyi JMH597 AI-2 luminescence/OD600 ratio, 9 h; stronger effect = lower value; strain lacks LuxN and CqsS sensors; 0 = neutral-control median. activity change, % at 7.5 µM. hit rate 0.4% among 300,000; in the data active means activity change below about -75%, passing the limit was not always enough; inconclusive means no clear call, values can overlap the other calls;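 further: luminescence divided by OD600 gain over 9 h not by final OD600 alone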
Yeast cmpd fluor = counter-screen for efflux pump inhibitors: compound fluorescence; shares compounds with Efflux pump mplx; S. cerevisiae AD/pABC3, flow cytometry; fluorescence ratio to DMSO, % at 10 µM; hit rate 4% among 1,700;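 active means fluorescence ratio to DMSO above its plate's cutoff, the plate mean ratio plus 5 SD, cut at about 210% in these data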;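 further: unstained yeast with no Nile Red so the signal is compound autofluorescence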
CaMdr1 efflux inh = inhibitors of Candida albicans Mdr1 efflux, confirmation, flow cytometry, singleplex, Cherry Pick1 set; shares compounds with Efflux pump mplx; S. cerevisiae AD/CaMDR1, Nile Red efflux; inhibition, % at 10 µM; hit rate 1% among 1,700; AID 588518, 2011; in the data active means inhibition above about 26%;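 further: 0% = DMSO vehicle and 100% = reference inhibitor; higher means more Nile Red retained so more efflux inhibition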
CaCdr2 efflux inh = inhibitors of Candida albicans Cdr2 efflux pump, confirmation, S. cerevisiae AD/CaCDR2, flow cytometry, cherry pick 1, singleplex. hit rate 4% among 1,700. Nile Red retention. AID 588520, 2011. shares compounds with Efflux pump mplx. Nile Red retention ratio vs DMSO, % at 10 µM; in the data active means Nile Red retention ratio vs DMSO above about 190%;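 further: higher ratio means more blocking of Cdr2 efflux of the dye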
Cdr1 pump inh = inhibitors of Candida albicans Cdr1 efflux pump, confirmation, S. cerevisiae AD/CaCDR1, flow cytometry, cherry pick 1, singleplex; Nile Red efflux; hit rate 1% among 1,700; inhibition, % at 10 µM; shares compounds with Efflux pump mplx;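 active means inhibition above the screen-wide mean plus twice its standard deviation, cut at about 32% in these data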
Active calls of the source: *; ? = inconclusive; . = no result given.

SMILES | V-ATPase pHluor | Efflux pump mplx | ATG4B inhibitor | Mot1-301 SUMO | AI-2 QS modul | Yeast cmpd fluor | CaMdr1 efflux inh | CaCdr2 efflux inh | Cdr1 pump inh
CN(C)/C=C/C(=O)c1cnc(-c2ccccn2)s1 | -2.2 | -0.1 | -5.3 | 2.5 | 19.4 | . | . | . | .
O=C(NCCCN1CCOCC1)c1ccccc1N1C(=O)[C@@H]2Cc3c([nH]c4ccccc34)C(c3cccc(Cl)c3)N2C1=O (some centres not stated) | 3.3 | 0.3 | -12.1 | -5.5 | -7.5 | . | . | . | .
CCc1ccccc1NC(=O)CN1C(=O)c2ccccc2S1(=O)=O | 1.4 | 0.3 | 3.3 | 0.2 | 26.2 | . | . | . | .
C/C(=N\NC(N)=O)c1ccc(Cl)s1 | 1.9 | 0.0 | -0.4 | -26.1 | 16.0 | . | . | . | .
CCOc1cc2[nH]c(=S)n(CCC(=O)NCc3ccc(OC)cc3)c(=O)c2cc1OCC | -4.2 | 0.4* | 4.2 | 5.4 | 18.6 | 101.7 | 0.4 | 127.0 | 0.1
CCC1Nc2ncnc(N3CCN(c4ccccc4)CC3)c2N(Cc2ccccc2)C1=O (configuration not stated) | -3.7 | 0.1 | -2.4 | 4.3 | . | 107.2 | -0.2 | 120.4 | 0.0
CCOC(=O)C1(CC2CCCCO2)CCN(Cc2ccc(OC)cc2F)CC1 (configuration not stated) | -1.4 | 0.1 | -8.0 | 12.0 | 13.7 | . | . | . | .
CCC(=O)NC(=S)Nc1cccc(C(C)=O)c1 | 1.4 | -0.1 | -3.5 | 7.8 | -61.7 | . | . | . | .
O=C(Oc1ccc2c(-c3ccccc3)cc(=O)oc2c1)c1cccs1 | 1.7 | 0.2 | -5.4 | 23.9 | 20.6 | . | . | . | .
Cc1ccsc1/C=N\NC(=O)c1n[nH]c2c1CCC2 | 2.7 | 11.4* | 34.7 | -10.8 | 23.4 | 86.5 | -0.2 | 94.0 | 0.0
Cc1ccc(F)c(NC(=O)c2c(-c3ccccc3)noc2C)c1 | -1.0 | -0.3 | -5.6 | -8.7 | -6.5 | . | . | . | .
CN(C)c1ccc(N2C(=NC(=O)CCc3ccccc3)SC3CS(=O)(=O)CC32)cc1 (configuration not stated) | -6.7 | 1.0* | 1.6 | -1.8 | 36.2 | 121.2 | 0.9 | 99.3 | 0.1
CCCCC1=C(C(=O)OCC)C(C(=O)OCC)Oc2ccccc21 (configuration not stated) | -4.4 | -0.1 | 6.5 | . | . | . | . | . | .
CC(=O)Nc1ccc(C(=O)Cn2nnc3ccccc3c2=O)cc1 | -4.5 | -0.3 | 5.3 | -7.4 | 19.2 | . | . | . | .
CCOc1ccc(OCCC(=O)Nc2ccc3c(c2)OCO3)cc1 | -0.8 | 0.0 | -19.7 | 0.0 | . | . | . | . | .
Cc1sc2ncnc(SC(C)C(=O)N3c4ccccc4Sc4ccccc43)c2c1C (configuration not stated) | 2.2 | 15.2* | 13.2 | -12.5 | 19.3 | 103.0 | -0.5 | 83.1 | -0.1
COc1ccccc1N1CCN(C(=O)c2cc(-c3cccs3)on2)CC1 | -4.1 | 0.7* | 8.8 | 28.1 | 3.1 | 100.0 | -0.1 | 122.6 | 0.1
Cc1ccccc1-n1ncc2c1CC(C)(C)CC2NC(=O)C1=CC(=O)CC(C)(C)O1 (configuration not stated) | -2.2 | -0.1 | -2.8 | -0.3 | 24.1 | . | . | . | .
Cc1ccccc1Nc1nnc(-c2ccc(C(=O)NCCO)cc2)c2ccccc12 | -3.4 | 1.0* | -4.9 | -10.5 | 21.6 | 105.6 | -0.3 | 96.0 | 0.0
O=[N+]([O-])c1cccc(-c2nc3ccccc3s/c2=N/O)c1 | -1.9 | 0.7* | 18.7 | 24.2 | 17.8 | 116.4 | 0.2 | 116.2 | 0.5
Nc1ccc2c3c(cccc13)CC2 | -16.6 | 1.8* | 9.8 | 15.5 | 22.1 | 122.3 | -0.2 | 120.5 | 0.1
CCOc1ccc(CCNC(=O)Cc2ccc(NC3=NC4CS(=O)(=O)CC4S3)cc2)cc1 (configuration not stated) | -3.4 | 0.4* | -12.6 | -25.0 | 7.5 | 87.6 | 0.0 | 89.9 | 0.0
CS(=O)(=O)c1ccc(Cl)c(NC(=O)c2cccc(Br)c2)c1 | 1.7 | 5.8* | -3.5 | 3.5 | -11.9 | 99.7 | -0.1 | 90.1 | 0.0
Cc1ccc(C(CC(=O)N2CCCC2)c2ccccc2)c(O)c1 (configuration not stated) | 1.3 | 0.0 | 0.7 | -17.6 | 2.4 | . | . | . | .
COc1ccc(C(=O)NCCN2C(=O)S/C(=C\c3cccnc3)C2=O)cc1[N+](=O)[O-] | -1.8 | 0.2 | 28.1 | -12.5 | -3.6 | . | . | . | .
SMILES | V-ATPase pHluor | Efflux pump mplx | ATG4B inhibitor | Mot1-301 SUMO | AI-2 QS modul | Yeast cmpd fluor | CaMdr1 efflux inh | CaCdr2 efflux inh | Cdr1 pump inh
CN(Cc1ccccc1)C(=O)CCC1CCN(C(=O)CC2=CCCCC2)CC1 | 2.3 | . | -7.7 | . | 3.1 | . | . | . | .
Cc1cc(C(=O)OCC(=O)NCCc2ccc(S(N)(=O)=O)cc2)c2ccccc2n1 | -0.6 | -0.2 | -2.3 | -8.1 | . | . | . | . | .
Cc1ccsc1/C=N/NC(=O)C1C(=O)NCC1c1ccccc1 (configuration not stated) | . | -0.1 | -12.1 | 1.3 | 17.7 | . | . | . | .
COc1ccc(-c2nnc(NC(=O)c3ccc(F)cc3)o2)cc1 | 1.2 | 1.0* | 2.1 | -8.6 | ? | 99.8 | 0.1 | 124.7 | 0.2
Cc1sc2ncnc(SCC(=O)NC(C)C(C)C)c2c1C (configuration not stated) | 5.0 | 0.8* | -4.5 | -0.1 | 16.3 | 109.0 | -0.1 | 112.3 | 0.1
O=C(NNc1cc(Cl)ccc1Cl)C1CCC1 | 0.0 | -0.1 | -0.7 | -8.4 | 25.7 | . | . | . | .
CCC1Nc2ncnc(N3CCN(c4ccccn4)CC3)c2N(Cc2ccc(Br)cc2)C1=O (configuration not stated) | 4.6 | 0.1 | 3.5 | -19.6 | . | 112.2 | 0.3 | 120.8 | 0.1
Cn1cc(C(c2ccccn2)c2cn(C)c3ccccc23)c2ccccc21 | 2.1 | 57.3* | 8.8 | 213.2 | 16.8 | 88.0 | 86.4* | 102.9 | 31.7*
Cc1ccsc1-c1nc(CN2CCN(C)C(=O)[C@@H]2C)c(C)o1 | 0.1 | -0.1 | -0.4 | 1.9 | 13.8 | . | . | . | .
CCOc1ccc(OCCCC(=O)NC2=NCCS2)cc1 | 4.6 | 0.0 | 2.0 | -15.7 | 16.0 | . | . | . | .
O=S(=O)(NC1=NCCCCC1)c1ccc(F)cc1F | 3.0 | 0.0 | -9.5 | -3.6 | . | . | . | . | .

Screens: PubChem, several laboratories
